Source: PubChem BioAssay (NCI)
The panel holds about 83,000 compounds, 20% with a hit somewhere; the sample as a whole holds those more often.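 Interpretation: 100, growth as untreated; towards 0, rising growth inhibition; 0, no net growth; 0 to -100, cell death. Compounds scoring below 10 were considered active.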 Unmarked numbers belong to inactive results. Calls of active or inactive are those of the source.

test system: HL-60(TB) leukemia; assay: NCI-60 one-dose screen, 48 h (100 = growth as untreated, 0 = no growth, -100 = all killed); details: 10 µM unless noted

Compound	growth
O=C(NCCCl)NCCN1c2nc3ccccc3cc2Sc2cc3ccccc3nc21	24.3%
N#Cc1ccccc1C#Cc1ccccc1C#Cc1ccc(OCCCCCCOc2ccc(C#Cc3ccccc3C#Cc3ccccc3C#N)cc2)cc1	99.7%
C#CCO[C@H]1CC[C@H](OCC#C)[C@@H]2[C@H]1[C@H]1C[C@@H]3[C@@]4(C)CCC[C@@](C)(C(=O)OC)[C@@H]4CC[C@@]23C=C1C(C)C	78.1%
COc1ccc(Cn2nc(-c3ccccc3)c3c2CCc2cnoc2-3)cc1	69.4%
Cc1ccc(=O)n(-c2ccc(Br)cc2F)c1	106%
CCCCC[C@H](O)C/C=C1/C(=O)C=C[C@@H]1C/C=C\CCCC(=O)O	90.7%
O=C1/C(=C/c2ccc(C(F)(F)F)cc2)COc2ccc(O)cc21	-36.1% (active)
C=C1C(=O)O[C@H]2[C@H]1CC/C(COC(=O)CCCCC(=O)OC/C1=C/CC[C@@]3(C)O[C@H]3[C@H]3OC(=O)C(=C)[C@@H]3CC1)=C\CC[C@@]1(C)O[C@@H]21	2.37% (active)
O=C1C(c2ccccc2)C2C=CC(C2)N1O (centres undefined)	93%
O=S(=O)(c1ccccc1)n1cc2c(c1-c1ccccc1)CCc1sc(Nc3ccccc3)nc1-2	94.1%
CCCCCC1CCCCN1C(=O)OCC (centres undefined)	77.5%
CC(C)c1ccccc1NC(=O)N1CCC(C(C)C)CC1	105%
CC(O)C(N)=O (centres undefined)	117%
O=C(/C=C\c1ccc2ccccc2n1)c1cc(Cl)ccc1O	89.8%
